# From PubChem BioAssay (Tox21)
# “And” between values parts separate entries of the source, which are not always exact repeats. Equal values may be shown once. Values without a mark were called inactive. Results filed as inconclusive are left out. A call without a number means that no potency is given here. The source made the active and inactive calls. Unless noted, the call rests on the fitted dose curve; in most records, active means well fitted curve in the direction sought with a large enough effect in the repeat runs; inconclusive means weak or mixed curves; inactive means no such curve, though single readings can be large; an effect the other way counts as inactive or inconclusive.
# Key:
# [1] = qHTS assay to identify small molecule antagonists of the glucocorticoid receptor (GR) signaling pathway - cell viability counter screen (AID 720693); further: nearly all actives have a fitted effect of over 55% in size
# [2] = qHTS assay for identifying genotoxic compounds that show differential cytotoxicity against isogenic chicken DT40 cell lines with known DNA damage response pathways - Rev3 mutant cell line (AID 743014); further: nearly all actives have a fitted effect of over 55% in size; further: potency means the concentration at half of the fitted maximal effect
# [3] = qHTS assay for identifying genotoxic compounds that show differential cytotoxicity against isogenic chicken DT40 cell lines with known DNA damage response pathways - Rad54/Ku70 mutant cell line (AID 743015); further: nearly all actives have a fitted effect of over 60% in size; further: potency means the concentration at half of the fitted maximal effect
# [4] = qHTS assay to identify small molecule antagonists of the androgen receptor (AR) signaling pathway - cell viability counter screen (AID 743033; further: nearly all actives have a fitted effect of over 45% in size)
# [5] = qHTS assay to identify small molecule antagonists of the androgen receptor (AR) signaling pathway using the MDA cell line - cell viability counter screen (AID 743041; further: nearly all actives have a fitted effect of over 45% in size)
# Summary of the method: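 Viability read by CellTiter-Fluor fluorescence in the same wells as the antagonist screen, added after 15.5 h of a 16 h, 37C exposure. Human breast carcinoma MDA-kb2 AR-luc cells, compounds co-dosed with agonist R1881.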
# [6] = qHTS assay for identifying genotoxic compounds that show differential cytotoxicity against isogenic chicken DT40 cell lines with known DNA damage response pathways - wild type cell line (AID 743012); further: nearly all actives have a fitted effect of over 60% in size; further: potency means the concentration at half of the fitted maximal effect
# Summary of the method: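 Cytotoxicity in repair-proficient parental chicken DT40 cells serves as the comparator for Rad54/Ku70- and Rev3-deficient lines. Cells were exposed to compounds for 40 h at 37 C/5% CO2, and ATP-based luminescence (CellTiter-Glo) measured viability.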
# [7] = target: Androgen receptor (Homo sapiens) (UniProt P10275); assay: qHTS assay to identify small molecule agonists of the androgen receptor (AR) signaling pathway using the MDA cell line (AID 743040; further: nearly all actives have a fitted effect of over 20% in size)
# Summary of the method: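 Luciferase agonist assay: 16 h compound exposure at 37C without CO2 in MDA-kb2 AR-luc cells, whose MMTV promoter responds to both AR and GR. Luminescence measured after 30 min room-temperature incubation with ONE-Glo.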
# [8] = target: Androgen receptor (Homo sapiens) (UniProt P10275); assay: qHTS assay to identify small molecule antagonists of the androgen receptor (AR) signaling pathway (AID 743035; active means well fitted inhibition curve with a large enough effect in the signal ratio in the repeat runs, not every such curve was filed as active; the % refers to the signal ratio)
# Summary of the method: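 Steps: seed AR-UAS-bla GripTite HEK293 cells, incubate 4 h at 37C; pin in test compound, then add agonist R1881; incubate 16 h at 37C; add LiveBLAzer B/G FRET substrate, 2 h at room temperature; read fluorescence.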
# [9] = target: Androgen receptor (Homo sapiens) (UniProt P10275); assay: qHTS assay to identify small molecule agonists of the androgen receptor (AR) signaling pathway (AID 743036; active means well fitted activation curve with a large enough effect in the signal ratio in the repeat runs, with a control signal flat, not every such curve was filed as active; the % refers to the signal ratio)
# Summary of the method: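 Beta-lactamase under UAS control, stably integrated in HEK293 GripTite cells, reports receptor activation. After 16 h compound treatment, cells received FRET substrate for 2 h at room temperature before fluorescence reading.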
# [10] = target: Androgen receptor (Homo sapiens) (UniProt P10275); assay: qHTS assay to identify small molecule antagonists of the androgen receptor (AR) signaling pathway using the MDA cell line (AID 743042; further: nearly all actives have a fitted effect of over 55% in size)
# Summary of the method: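 Antagonist mode: compounds plus R1881 agonist added to MDA-kb2 AR-luc cells, incubated 16 h at 37C. Luciferase reporter luminescence quantified, with multiplexed CellTiter-Fluor readout for cell viability.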
# Sequence of Androgen receptor (Homo sapiens) (P10275 whole entry, looked up): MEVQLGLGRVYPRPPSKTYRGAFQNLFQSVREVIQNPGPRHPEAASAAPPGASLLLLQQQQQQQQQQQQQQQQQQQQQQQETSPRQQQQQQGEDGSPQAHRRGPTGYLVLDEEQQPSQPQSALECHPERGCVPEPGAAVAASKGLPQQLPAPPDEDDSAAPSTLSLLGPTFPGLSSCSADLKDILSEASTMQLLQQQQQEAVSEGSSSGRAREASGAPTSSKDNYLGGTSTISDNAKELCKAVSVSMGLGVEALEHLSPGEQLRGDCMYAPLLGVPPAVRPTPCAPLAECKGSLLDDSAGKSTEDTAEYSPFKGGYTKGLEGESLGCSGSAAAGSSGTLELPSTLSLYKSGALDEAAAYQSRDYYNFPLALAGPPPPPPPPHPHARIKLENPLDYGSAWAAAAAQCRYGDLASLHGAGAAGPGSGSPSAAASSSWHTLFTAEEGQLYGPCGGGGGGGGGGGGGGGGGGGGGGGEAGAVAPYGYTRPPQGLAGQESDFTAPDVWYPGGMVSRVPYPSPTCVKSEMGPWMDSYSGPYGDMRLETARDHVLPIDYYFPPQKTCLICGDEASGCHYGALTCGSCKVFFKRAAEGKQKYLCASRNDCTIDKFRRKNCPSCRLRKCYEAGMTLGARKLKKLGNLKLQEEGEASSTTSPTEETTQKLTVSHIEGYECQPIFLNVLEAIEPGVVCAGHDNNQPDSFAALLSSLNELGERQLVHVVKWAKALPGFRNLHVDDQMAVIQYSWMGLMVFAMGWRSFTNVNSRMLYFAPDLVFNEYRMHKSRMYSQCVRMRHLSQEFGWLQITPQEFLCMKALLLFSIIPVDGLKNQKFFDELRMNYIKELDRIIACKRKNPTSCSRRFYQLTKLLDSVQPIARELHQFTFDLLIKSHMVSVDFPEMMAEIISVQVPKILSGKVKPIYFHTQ
smiles,measurement,setting,value
CCCCCCCCCCCCSCCOCCO,Potency,[1],inactive
same,Potency,[2],inactive
same,Potency,[3],inactive
same,Potency,[4],inactive
same,Potency,[5],inactive
C=C[Si]1(C)O[Si](C)(C=C)O[Si](C)(C=C)O[Si](C)(C=C)O1 (stereo not drawn),Potency,[1],inactive
same,Potency,[4],inactive
same,Potency,[5],inactive
NCCOCCOCCN,Potency,[6],24.3 µM (active)
same,Potency,[2],24.3 µM (active)
same,Potency,[3],24.3 µM (active)
same,outcome,[7],inactive
COC=O,"viability change, negative = cytotoxic",[1],-0.963% [at 7.04 µM]
same,Potency,[2],4.48 µM (active)
same,"activity change, negative = cytotoxicity",[4],-27.8% [at 7.04 µM]
same,"viability change, negative = cytotoxic",[5],12.8% [at 8.47 µM]
Cc1ccc2ccccc2c1[N+](=O)[O-],Potency,[1],inactive
same,Potency,[4],inactive
same,Potency,[5],inactive
S=c1[nH][nH]c(=S)s1,Potency,[1],inactive
same,Potency,[2],inactive
same,Potency,[5],inactive
O=C(N[C@@H](Cc1ccccc1)[C@@H](O)C(=O)N1C[C@@H](O)[C@@H](O)C1)c1cc2cc(Cl)ccc2[nH]1,Potency,[1],inactive
same,Potency,[5],inactive
O=C(OCCOCCOCCOC(=O)c1ccccc1)c1ccccc1,Potency,[1],inactive
same,Potency,[4],inactive
same,Potency,[5],inactive
C[C@]12CCC(=O)C=C1[C@@H]1C[C@@H]1[C@H]1[C@@H]3[C@@H]4C[C@@H]4[C@@]4(CCC(=O)O4)[C@@]3(C)CC[C@@H]12,Potency,[6],9.44 µM (active)
same,Potency,[2],11.9 µM (active)
same,Potency,[4],inactive
same,Potency,[5],inactive
CO[C@@H]1COCC[C@@H]1N[C@@H]1CC[C@@](C(=O)N2CCc3ncc(C(F)(F)F)cc3C2)(C(C)C)C1,Potency,[1],inactive
same,Potency,[5],inactive
O=Cc1ccc([N+](=O)[O-])cc1,Potency,[1],inactive
same,Potency,[3],48.9 µM (active)
same,Potency,[4],inactive
same,Potency,[5],inactive
N#Cc1ccc(CC(=O)c2cccc(C(F)(F)F)c2)cc1,Potency,[1],inactive
same,Potency,[4],inactive
same,Potency,[5],inactive
CC(C)C[C@H](NC(=O)[C@H](Cc1ccccc1)NC(=O)c1cnccn1)B(O)O,Potency,[6],13.3 nM (active) and 11.9 nM (active)
same,Potency,[2],13.3 nM (active) and 9.4 nM (active)
same,Potency,[3],11.9 nM (active) and 10.6 nM (active)
O=C1CCCN1CCO,Potency,[1],inactive
same,Potency,[2],54.5 µM (active)
same,Potency,[5],inactive
N#C[C@@H]1CC(F)(F)CN1C(=O)CNC1CC2CCC(C1)N2c1ncccn1 (stereo partly drawn),Potency,[1],inactive
same,Potency,[4],inactive
same,Potency,[8],inactive
same,outcome,[9],inactive
same,outcome,[7],inactive
same,Potency,[5],inactive
same,Potency,[10],inactive
CS(C)=O,Potency,[1],inactive
same,Potency,[4],inactive
same,Potency,[5],inactive
O=c1[nH][nH]c2ccccc12,Potency,[1],inactive
same,Potency,[3],inactive
same,Potency,[4],inactive
same,outcome,[7],inactive
same,Potency,[5],inactive
same,Potency,[10],inactive
CC(Cc1ccccc1)(NC(=O)CN)c1ccccc1 (stereo not drawn),Potency,[1],inactive
same,Potency,[2],inactive
same,Potency,[4],inactive
same,Potency,[5],inactive
CNc1ccccc1,Potency,[6],inactive
same,Potency,[2],inactive
same,Potency,[3],inactive
same,Potency,[4],inactive
same,Potency,[5],inactive
CC(C)=CCC/C(C)=C/C=N/O,Potency,[1],inactive
same,Potency,[4],inactive
same,Potency,[5],inactive
CC(C)=CCCC(C)C=O (stereo not drawn),Potency,[1],inactive
same,Potency,[3],61.1 µM (active)
same,Potency,[5],inactive
CC1(C)[C@@H]2CC[C@]3(C2)[C@@H]1C(=O)CCC3(C)C,Potency,[1],inactive
same,Potency,[8],inactive
same,outcome,[9],inactive
same,outcome,[7],inactive
same,Potency,[5],inactive
same,Potency,[10],inactive
C/C(=C(\CCO)SS/C(CCO)=C(\C)N(C=O)Cc1cnc(C)nc1N)N(C=O)Cc1cnc(C)nc1N,Potency,[1],inactive
same,Potency,[3],inactive
same,Potency,[4],inactive
same,Potency,[5],inactive
C[C@H](CN1CCCC1)C(=O)c1ccc(C(F)(F)F)cc1,Potency,[6],6.68 µM (active)
same,Potency,[2],10.6 µM (active)
same,Potency,[3],8.41 µM (active)
same,Potency,[4],inactive
same,Potency,[5],inactive
CC(C)(C(=O)O)c1ccc(C(O)CCCN2CCC(C(O)(c3ccccc3)c3ccccc3)CC2)cc1 (stereo not drawn),Potency,[1],inactive
same,Potency,[4],inactive
same,Potency,[5],inactive
CCCCOC(=O)C(C)Oc1ccc(Oc2ccc(C(F)(F)F)cn2)cc1 (stereo not drawn),Potency,[1],inactive
same,Potency,[4],inactive
same,Potency,[5],inactive
C=C(C)C(=O)OCCCCCCCCCCOC(=O)C(=C)C,Potency,[1],inactive
same,Potency,[2],30.6 µM (active)
same,Potency,[4],inactive
same,Potency,[5],inactive
COc1ccc(C(=O)Nc2ccccc2)cc1[N+](=O)[O-],Potency,[1],inactive
same,Potency,[4],inactive
same,Potency,[5],inactive
Clc1ccccc1-c1nc(-c2ccncc2)no1,Potency,[1],inactive
same,Potency,[2],inactive
same,Potency,[4],inactive
same,Potency,[5],inactive
CCN(CCCCOC(=O)c1ccc(OC)c(OC)c1)C(C)Cc1ccc(OC)cc1 (stereo not drawn),Potency,[1],inactive
same,Potency,[3],inactive
same,Potency,[4],inactive
same,Potency,[5],inactive
CCCCCCCCNC,Potency,[6],inactive
same,Potency,[2],inactive
same,Potency,[3],inactive
same,Potency,[5],inactive
O=C(O)c1ccccc1[N+](=O)[O-],Potency,[6],inactive
same,Potency,[2],inactive
same,Potency,[3],inactive
same,Potency,[4],inactive
same,Potency,[5],inactive
O=C(OCCCCCOC(=O)c1ccccc1)c1ccccc1,Potency,[1],inactive
same,Potency,[2],61.1 µM (active)
same,Potency,[4],inactive
same,Potency,[5],inactive
Cc1c(Cl)cccc1Nc1ccccc1C(=O)O,Potency,[1],inactive
same,Potency,[2],inactive
same,Potency,[5],inactive
CCOc1cc(OCC)c(C(C)=O)cc1OCC,Potency,[1],inactive
same,Potency,[2],60 µM (active)
same,Potency,[8],inactive
same,outcome,[9],inactive
same,outcome,[7],inactive
same,Potency,[5],inactive
same,Potency,[10],inactive
Oc1ccc(Oc2ccccc2)cc1,Potency,[6],20.6 µM (active)
same,Potency,[2],23.1 µM (active)
same,Potency,[3],36.6 µM (active)
same,Potency,[4],inactive
same,Potency,[5],inactive
O=C(O)c1ccc2c(c1)nc(C(=O)NC1CCN(C3CC3)CC1)n2Cc1cc(-c2ccc(Cl)s2)on1,Potency,[1],inactive
same,Potency,[2],inactive
same,Potency,[5],inactive
O=C(Nc1ccc2c(c1)Cc1ccccc1-2)C(F)(F)F,Potency,[1],inactive
same,Potency,[3],54.5 µM (active)
same,Potency,[4],inactive
same,Potency,[5],inactive
